Tests used:
Test in all cases: log2 ratio of Biotin-Ahx-Ub-VS probe labelling (fragment/DMSO); higher = less target engagement (more negative = stronger competition), active = hit call of the paper (q ≤ 0.05, log2 ratio ≤ -1)
Details in all cases: compound concentration: 200 uM; treatment time: 3 h
OTUD6B = target: T1, OTUD6B (UniProt Q8N6M0)
T1 sequence (whole entry): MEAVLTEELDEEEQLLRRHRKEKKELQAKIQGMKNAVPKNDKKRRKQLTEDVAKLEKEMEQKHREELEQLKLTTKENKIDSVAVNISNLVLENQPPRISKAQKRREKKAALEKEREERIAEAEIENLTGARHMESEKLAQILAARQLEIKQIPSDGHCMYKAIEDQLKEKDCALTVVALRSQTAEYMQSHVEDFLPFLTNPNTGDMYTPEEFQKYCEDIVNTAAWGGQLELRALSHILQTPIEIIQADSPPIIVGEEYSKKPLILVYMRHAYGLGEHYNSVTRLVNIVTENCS
Outline: (§1)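 Each value is an average log2 ratio of fragment to vehicle, tested by unpaired t-test. The underlying Spectronaut label-free quantities were global-median-normalised, and only proteins with ≥2 unique peptides were included. Triplicate HEK293T lysate samples (495 µg) were exposed to fragment at 200 µM or vehicle for 3 h, then to Biotin-Ahx-Ub-VS at 0.5 µM final for 1 h, before NeutrAvidin enrichment of labelled DUBs, LysC and trypsin digestion, and diaPASEF LC-MS/MS.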

OTUD7B = target: T2, OTUD7B (UniProt Q6GQQ9)
T2 sequence (whole entry): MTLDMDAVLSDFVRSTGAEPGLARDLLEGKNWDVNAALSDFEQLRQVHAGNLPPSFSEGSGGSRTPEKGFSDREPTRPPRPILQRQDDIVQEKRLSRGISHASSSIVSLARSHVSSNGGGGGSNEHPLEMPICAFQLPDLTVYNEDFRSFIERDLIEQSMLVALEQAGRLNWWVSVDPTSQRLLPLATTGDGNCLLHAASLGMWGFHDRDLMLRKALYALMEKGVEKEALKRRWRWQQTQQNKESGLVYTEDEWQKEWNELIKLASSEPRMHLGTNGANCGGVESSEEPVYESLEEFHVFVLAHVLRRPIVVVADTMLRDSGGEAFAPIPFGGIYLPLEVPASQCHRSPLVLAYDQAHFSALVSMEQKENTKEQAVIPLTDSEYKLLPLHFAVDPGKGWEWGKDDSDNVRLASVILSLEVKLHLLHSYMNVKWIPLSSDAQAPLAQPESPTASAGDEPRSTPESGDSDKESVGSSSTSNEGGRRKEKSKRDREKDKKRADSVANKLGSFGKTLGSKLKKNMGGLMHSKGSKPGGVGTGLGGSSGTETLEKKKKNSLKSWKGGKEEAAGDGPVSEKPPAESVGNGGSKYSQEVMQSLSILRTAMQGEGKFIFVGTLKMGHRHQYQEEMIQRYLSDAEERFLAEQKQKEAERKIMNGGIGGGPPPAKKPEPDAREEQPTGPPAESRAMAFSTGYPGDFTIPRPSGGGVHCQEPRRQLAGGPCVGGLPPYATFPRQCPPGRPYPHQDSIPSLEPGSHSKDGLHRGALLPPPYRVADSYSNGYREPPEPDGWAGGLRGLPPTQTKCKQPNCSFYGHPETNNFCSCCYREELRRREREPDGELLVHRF
Outline: as §1

PRPF8 = PRPF8 (UniProt Q6P2Q9)
Outline: as §1

PSMD7 = target: T3, PSMD7 (UniProt P51665)
T3 sequence (whole entry): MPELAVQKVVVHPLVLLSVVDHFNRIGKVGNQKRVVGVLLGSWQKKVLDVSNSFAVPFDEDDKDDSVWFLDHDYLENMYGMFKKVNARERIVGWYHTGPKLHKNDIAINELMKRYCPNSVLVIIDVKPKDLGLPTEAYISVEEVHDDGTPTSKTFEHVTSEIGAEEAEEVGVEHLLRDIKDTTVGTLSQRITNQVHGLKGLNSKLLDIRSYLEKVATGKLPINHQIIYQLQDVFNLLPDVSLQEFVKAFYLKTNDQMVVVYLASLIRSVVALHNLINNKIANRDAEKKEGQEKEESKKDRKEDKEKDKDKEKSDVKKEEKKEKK
Outline: as §1

UCHL1 = UCHL1 (UniProt P09936)
UCHL1, sequence (P09936 whole entry, looked up): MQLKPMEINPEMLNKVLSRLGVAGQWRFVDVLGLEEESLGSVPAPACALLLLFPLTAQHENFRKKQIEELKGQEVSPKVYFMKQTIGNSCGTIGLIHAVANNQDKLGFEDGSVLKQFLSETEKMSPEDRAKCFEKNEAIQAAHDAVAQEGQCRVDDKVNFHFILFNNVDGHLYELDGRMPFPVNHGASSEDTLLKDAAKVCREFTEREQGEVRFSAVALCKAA
Outline: as §1

UCHL3 = target: T4, UCHL3 (UniProt P15374)
T4 sequence (whole entry): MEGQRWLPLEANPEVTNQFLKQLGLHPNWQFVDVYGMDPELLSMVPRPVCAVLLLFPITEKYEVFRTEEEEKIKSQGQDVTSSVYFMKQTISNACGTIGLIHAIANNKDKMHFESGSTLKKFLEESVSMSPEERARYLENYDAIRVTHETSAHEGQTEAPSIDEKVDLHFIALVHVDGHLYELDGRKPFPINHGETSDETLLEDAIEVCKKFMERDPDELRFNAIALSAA
Outline: as §1

UCHL5 = target: T5, UCHL5 (UniProt Q9Y5K5)
T5 sequence (whole entry): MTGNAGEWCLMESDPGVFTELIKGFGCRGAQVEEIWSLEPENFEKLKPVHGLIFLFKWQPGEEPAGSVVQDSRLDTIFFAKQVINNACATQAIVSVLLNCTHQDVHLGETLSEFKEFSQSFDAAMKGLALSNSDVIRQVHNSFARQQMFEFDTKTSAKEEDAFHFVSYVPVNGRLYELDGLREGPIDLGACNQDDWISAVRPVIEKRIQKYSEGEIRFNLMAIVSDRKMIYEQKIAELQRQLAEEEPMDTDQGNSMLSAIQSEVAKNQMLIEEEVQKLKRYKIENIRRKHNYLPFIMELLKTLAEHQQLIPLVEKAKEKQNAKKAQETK
Outline: as §1

USP10 = USP10 (UniProt Q14694)
USP10, sequence (Q14694 whole entry): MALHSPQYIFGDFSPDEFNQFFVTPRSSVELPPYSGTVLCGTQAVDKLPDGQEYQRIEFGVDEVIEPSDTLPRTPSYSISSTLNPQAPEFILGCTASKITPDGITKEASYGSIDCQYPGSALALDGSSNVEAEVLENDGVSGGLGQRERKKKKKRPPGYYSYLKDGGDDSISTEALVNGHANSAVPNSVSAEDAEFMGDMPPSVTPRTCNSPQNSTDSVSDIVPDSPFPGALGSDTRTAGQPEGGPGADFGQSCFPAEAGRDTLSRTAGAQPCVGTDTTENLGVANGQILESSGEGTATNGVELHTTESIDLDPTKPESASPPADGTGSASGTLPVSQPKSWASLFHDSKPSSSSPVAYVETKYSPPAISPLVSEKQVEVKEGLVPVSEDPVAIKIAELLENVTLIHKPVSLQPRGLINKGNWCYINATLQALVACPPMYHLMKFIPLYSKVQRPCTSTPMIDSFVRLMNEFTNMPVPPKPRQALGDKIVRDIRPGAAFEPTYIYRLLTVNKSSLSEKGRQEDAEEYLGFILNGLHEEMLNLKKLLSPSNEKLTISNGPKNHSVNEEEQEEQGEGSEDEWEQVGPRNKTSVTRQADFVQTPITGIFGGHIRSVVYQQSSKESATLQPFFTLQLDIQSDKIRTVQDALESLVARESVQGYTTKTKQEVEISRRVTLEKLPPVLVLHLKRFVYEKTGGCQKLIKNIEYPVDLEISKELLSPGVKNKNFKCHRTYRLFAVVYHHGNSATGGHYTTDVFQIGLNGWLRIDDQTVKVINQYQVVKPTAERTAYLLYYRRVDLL
Outline: as §1

USP15 = target: T6, USP15 (UniProt Q9Y4E8)
T6 sequence (whole entry): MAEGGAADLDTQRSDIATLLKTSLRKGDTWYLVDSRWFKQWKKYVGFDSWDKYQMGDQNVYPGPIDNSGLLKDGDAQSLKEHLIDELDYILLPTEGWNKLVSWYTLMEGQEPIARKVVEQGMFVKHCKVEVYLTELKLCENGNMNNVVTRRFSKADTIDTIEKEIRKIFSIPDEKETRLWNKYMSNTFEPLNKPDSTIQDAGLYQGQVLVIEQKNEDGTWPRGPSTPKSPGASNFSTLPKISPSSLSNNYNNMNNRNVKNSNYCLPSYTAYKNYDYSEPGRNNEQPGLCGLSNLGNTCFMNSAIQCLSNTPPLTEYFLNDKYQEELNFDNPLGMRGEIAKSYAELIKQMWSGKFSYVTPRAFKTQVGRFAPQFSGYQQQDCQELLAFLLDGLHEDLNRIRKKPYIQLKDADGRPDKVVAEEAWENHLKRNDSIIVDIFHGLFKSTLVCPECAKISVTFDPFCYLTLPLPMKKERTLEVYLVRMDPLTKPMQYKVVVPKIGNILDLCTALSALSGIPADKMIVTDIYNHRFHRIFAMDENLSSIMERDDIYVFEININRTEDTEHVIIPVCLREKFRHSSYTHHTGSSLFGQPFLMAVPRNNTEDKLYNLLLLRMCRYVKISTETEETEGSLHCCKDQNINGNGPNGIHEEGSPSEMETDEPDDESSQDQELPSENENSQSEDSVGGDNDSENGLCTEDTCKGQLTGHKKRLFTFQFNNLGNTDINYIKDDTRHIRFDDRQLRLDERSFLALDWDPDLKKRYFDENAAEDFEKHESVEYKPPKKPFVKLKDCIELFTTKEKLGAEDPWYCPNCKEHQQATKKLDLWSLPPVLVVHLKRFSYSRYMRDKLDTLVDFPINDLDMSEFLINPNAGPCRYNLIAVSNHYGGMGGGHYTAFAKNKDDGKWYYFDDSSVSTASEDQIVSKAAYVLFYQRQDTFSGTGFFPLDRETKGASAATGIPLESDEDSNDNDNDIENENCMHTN
Outline: as §1

USP16 = USP16 (UniProt Q9Y5T5)
USP16, sequence (Q9Y5T5 whole entry, looked up): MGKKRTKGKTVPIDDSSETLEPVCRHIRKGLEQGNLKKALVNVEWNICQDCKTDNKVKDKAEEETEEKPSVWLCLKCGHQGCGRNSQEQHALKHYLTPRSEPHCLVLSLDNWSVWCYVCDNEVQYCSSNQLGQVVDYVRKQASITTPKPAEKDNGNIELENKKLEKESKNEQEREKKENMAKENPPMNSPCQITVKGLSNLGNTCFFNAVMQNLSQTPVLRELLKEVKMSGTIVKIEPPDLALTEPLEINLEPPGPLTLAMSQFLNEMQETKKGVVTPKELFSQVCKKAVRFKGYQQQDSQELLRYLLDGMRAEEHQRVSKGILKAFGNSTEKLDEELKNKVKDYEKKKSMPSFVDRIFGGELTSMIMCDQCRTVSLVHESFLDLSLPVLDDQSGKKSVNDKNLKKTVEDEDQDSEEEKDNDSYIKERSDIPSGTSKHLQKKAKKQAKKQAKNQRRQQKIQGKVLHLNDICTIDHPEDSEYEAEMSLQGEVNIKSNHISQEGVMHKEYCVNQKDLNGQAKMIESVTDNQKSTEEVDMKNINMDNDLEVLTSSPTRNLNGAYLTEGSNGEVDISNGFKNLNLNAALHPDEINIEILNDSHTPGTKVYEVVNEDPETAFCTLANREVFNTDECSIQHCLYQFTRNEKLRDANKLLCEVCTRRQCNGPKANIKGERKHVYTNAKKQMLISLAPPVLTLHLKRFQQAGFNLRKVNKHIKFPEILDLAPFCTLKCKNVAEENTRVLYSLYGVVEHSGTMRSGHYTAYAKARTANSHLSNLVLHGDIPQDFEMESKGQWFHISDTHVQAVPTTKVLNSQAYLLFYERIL
Outline: as §1

Measured: log2 ratio of Biotin-Ahx-Ub-VS probe labelling

NC(=O)C1CCCN(C(=O)CCl)C1 (stereo not given)
active: UCHL1 -1.4
inactive: OTUD6B 0.0096 | OTUD7B -0.633 | PRPF8 0.0408 | PSMD7 -0.26 | UCHL3 0.133 | UCHL5 0.0623 | USP10 -0.05 | USP15 -0.0343 | USP16 -0.387

Source: the supplement of paper PMC11732987, “Enantioselective OTUD7B fragment discovery through chemoproteomics screening and high-throughput optimisation” (Communications Chemistry, 2025)
